The record followed here is PubChem BioAssay.

In assay [1] the target is ATP-dependent translocase ABCB1 (Homo sapiens) (UniProt P08183). Kind of assay: P-glycoprotein substrate transport blockade – cell-based (AID 377; in the data active = fluorescence slope change above about 50%). The settings on record: MDR1-expressing cells, fluorescent substrate accumulation slope; stronger effect = higher value; concentration not given here.
Assay [2] in a line: compounds altering viability of human ES cells (AID 493140).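 Note: cells exposed to compounds for four days before counting.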 The settings on record: human embryonic stem cell survival screen; stronger effect = higher value.
A short description of assay [3]: P. berghei load reduction in hepatocytes – cell-based, HepG2, luciferase luminescence, HepG2 viability, primary screen (AID 624349; in the data active = parasite load remaining mostly below about 12%, no sharp cut-off; inactive = mostly above about 10%;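 note: 100% = mean of DMSO negative control wells on the same plate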). To be noted: P. berghei liver stage in HepG2, luciferase luminescence, concentration not given here; parasite load remaining: stronger effect = lower value; viability: measured here: HepG2 viability without parasites.
For assay [4], the system named is Aerobactin synthetase IucA (Klebsiella pneumoniae). Kind of assay: inhibition of K. pneumoniae IucA enzyme – biochemical, Tocris library, absorbance (AID 1345561).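 Note: 100% = enzyme without compound and 0% = no enzyme.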 The settings on record: purified IucA enzyme assay, absorbance (OD) read-out; stronger effect = lower value;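 tested at 8 µM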.
Assay [5] in a line: viability loss with induced miR-34 in A549 – imaging, A549 dox-inducible miR-34, nuclei and caspase counts, primary screen (AID 1347080;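 active = compounds whose cell count with miR-34 switched on is under 0.7 times the count with it off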). To be noted: A549 miR-34 inducible, Hoechst nuclei count, 48 h.
The nature of assay [6]: MELAS cybrid and Rieske KO viability enhancers – cell-based, MELAS cybrids, Rieske KO mouse fibroblasts, CellTiter-Glo, primary screen (AID 1508586;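 active = mean z-score across replicates of 1.96 or higher in either the MELAS or the Rieske mutant cell line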;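 note: z relative to plate mean and SD of compound and empty wells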). To be noted: low glucose. A general note: In ATP-based viability assays light output follows the ATP content of the culture.
In assay [7] the target is NAD(+) hydrolase SARM1 (Homo sapiens) (UniProt Q6SZW1). Kind of assay: blocking NAD cleavage by SARM1 SAM-TIR – cell lysate, NAD-Glo luminescence (AID 1508614;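 active = compound whose remaining NAD level is above about 45 nM, limit read from the data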;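 note: higher remaining NAD means stronger inhibition of SARM1 NADase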). The settings on record: SAM-TIR HEK293T lysate NADase, at 1 µM, stronger effect = higher value.
Assay [8] has as its target Mitogen-activated protein kinase 7 (Homo sapiens) (UniProt Q13164). As to the kind of experiment: Gal4-ERK5 driven luciferase induction – cell-based, HTS, primary screen (AID 1508626;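 active = luciferase signal above three times the same-plate solvent-only control wells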;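 note: luciferase driven by Gal4-ERK5 fusion binding five Gal4 sites before minimal TATA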). The settings on record: HeLa Gal4-ERK5 transactivation, 18 h, at 5 µM, stronger effect = higher value.
Assay [9] can be described thus: galactose survival enhancers in mitochondrial complex I cybrids – cell-based, galactose medium, ATP luminescence, primary screen (AID 1645843;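 active = z-score of at least 1.8 in each of two replicates, scored against plate mean and spread of sample wells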;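 note: positive z means more ATP and so rescue of galactose-driven cybrid death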). To be noted: complex I mutant cybrid cells, 72 h, stronger effect = higher value.
A short description of assay [10]: compounds altering circadian rhythm period length – cell-based, LOPAC library, luminescence reporter (AID 2774).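 Note: values are relative to mean of DMSO wells on each plate.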 To be noted: circadian reporter cells, at 7 µM, actives lie on both sides.
Assay [11] deals with Hepatitis C virus NS3 helicase. As to the kind of experiment: blockers of NS3h binding to ssDNA – biochemical, fluorescence polarization, LOPAC1280 library, primary screen (AID 687035; in the data active = inhibition above about 37%). To be noted: Purified HCV NS3 helicase, Cy5-dT15 ssDNA binding fluorescence polarization; stronger effect = higher value; concentration not given here. A general note: In fluorescence polarisation assays a small probe gives low polarisation when free and higher when bound to something large.

Assay [12] is described as follows: compounds altering Cy5-DNA-NS3h complex signal – biochemical, LOPAC1280, artefact control for HCV NS3 helicase inhibitor project (AID 687037). The settings on record: Cy5-DNA-NS3h complex fluorescence interference counterscreen. A general note: A counterscreen serves to expose hits that act by an unwanted route or on another target.
Assay [13] is described as follows: blockers of cellular phospholipid synthesis – cell-based, LOPAC library, screen 4, primary screen (AID 1347384). The settings on record: animal cells, phospholipid biosynthesis inhibition screen; at 10 µM.
Assay [14] in a line: chitosan synthesis blockers in C. neoformans – flow cytometry, Cibacron Brilliant Red staining (AID 1347148).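 Note: compound exposure lasted three days at 37 degrees C.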 To be noted: Cryptococcus neoformans chitosan, stronger effect = lower value; at 10 µM unless noted.
Where [15] appears, read: stronger effect = lower value, cell number ratio, induced over uninduced.
The mark [16] stands for this setting: measured here: relative caspase fold change +Dox/-Dox.
[17] abbreviates: measured here: total cells with miR-34 induction, stronger effect = lower value.
Setting [18] is: measured here: total cells without miR-34 induction.
The mark [19] stands for this setting: MELAS cybrid survival, CellTiter-Glo 48 h, stronger effect = higher value.
The mark [20] stands for this setting: Rieske KO mouse fibroblast survival, CellTiter-Glo 72 h.

Values joined by “and” are separate entries in the source; they are usually repeats but may differ in a detail not shown here. Equal entries are not always repeated. Results filed as inconclusive are left out. Active and inactive are the calls of the source. Unless noted, the rule behind the calls is not given here.

NAD(+) hydrolase SARM1 (Homo sapiens), sequence (Q6SZW1 whole entry, looked up, the tested form may be a part): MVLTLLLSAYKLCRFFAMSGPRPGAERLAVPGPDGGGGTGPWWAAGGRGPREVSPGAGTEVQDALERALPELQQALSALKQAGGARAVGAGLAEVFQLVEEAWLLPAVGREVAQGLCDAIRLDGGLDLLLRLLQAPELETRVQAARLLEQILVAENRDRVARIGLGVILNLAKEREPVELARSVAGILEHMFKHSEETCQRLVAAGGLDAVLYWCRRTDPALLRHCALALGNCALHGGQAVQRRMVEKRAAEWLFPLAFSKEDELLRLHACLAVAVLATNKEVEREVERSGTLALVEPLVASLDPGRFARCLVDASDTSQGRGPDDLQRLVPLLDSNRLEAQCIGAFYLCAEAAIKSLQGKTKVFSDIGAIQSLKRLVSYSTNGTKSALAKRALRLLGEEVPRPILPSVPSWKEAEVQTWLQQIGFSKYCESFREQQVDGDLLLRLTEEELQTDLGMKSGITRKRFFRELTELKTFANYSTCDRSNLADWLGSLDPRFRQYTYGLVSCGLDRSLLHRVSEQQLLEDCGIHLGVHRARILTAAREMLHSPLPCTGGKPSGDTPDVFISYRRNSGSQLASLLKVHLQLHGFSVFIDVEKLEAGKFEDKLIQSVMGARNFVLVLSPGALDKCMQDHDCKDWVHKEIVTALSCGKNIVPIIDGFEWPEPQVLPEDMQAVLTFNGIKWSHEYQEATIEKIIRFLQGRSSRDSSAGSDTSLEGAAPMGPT
ATP-dependent translocase ABCB1 (Homo sapiens), sequence (P08183 whole entry, looked up): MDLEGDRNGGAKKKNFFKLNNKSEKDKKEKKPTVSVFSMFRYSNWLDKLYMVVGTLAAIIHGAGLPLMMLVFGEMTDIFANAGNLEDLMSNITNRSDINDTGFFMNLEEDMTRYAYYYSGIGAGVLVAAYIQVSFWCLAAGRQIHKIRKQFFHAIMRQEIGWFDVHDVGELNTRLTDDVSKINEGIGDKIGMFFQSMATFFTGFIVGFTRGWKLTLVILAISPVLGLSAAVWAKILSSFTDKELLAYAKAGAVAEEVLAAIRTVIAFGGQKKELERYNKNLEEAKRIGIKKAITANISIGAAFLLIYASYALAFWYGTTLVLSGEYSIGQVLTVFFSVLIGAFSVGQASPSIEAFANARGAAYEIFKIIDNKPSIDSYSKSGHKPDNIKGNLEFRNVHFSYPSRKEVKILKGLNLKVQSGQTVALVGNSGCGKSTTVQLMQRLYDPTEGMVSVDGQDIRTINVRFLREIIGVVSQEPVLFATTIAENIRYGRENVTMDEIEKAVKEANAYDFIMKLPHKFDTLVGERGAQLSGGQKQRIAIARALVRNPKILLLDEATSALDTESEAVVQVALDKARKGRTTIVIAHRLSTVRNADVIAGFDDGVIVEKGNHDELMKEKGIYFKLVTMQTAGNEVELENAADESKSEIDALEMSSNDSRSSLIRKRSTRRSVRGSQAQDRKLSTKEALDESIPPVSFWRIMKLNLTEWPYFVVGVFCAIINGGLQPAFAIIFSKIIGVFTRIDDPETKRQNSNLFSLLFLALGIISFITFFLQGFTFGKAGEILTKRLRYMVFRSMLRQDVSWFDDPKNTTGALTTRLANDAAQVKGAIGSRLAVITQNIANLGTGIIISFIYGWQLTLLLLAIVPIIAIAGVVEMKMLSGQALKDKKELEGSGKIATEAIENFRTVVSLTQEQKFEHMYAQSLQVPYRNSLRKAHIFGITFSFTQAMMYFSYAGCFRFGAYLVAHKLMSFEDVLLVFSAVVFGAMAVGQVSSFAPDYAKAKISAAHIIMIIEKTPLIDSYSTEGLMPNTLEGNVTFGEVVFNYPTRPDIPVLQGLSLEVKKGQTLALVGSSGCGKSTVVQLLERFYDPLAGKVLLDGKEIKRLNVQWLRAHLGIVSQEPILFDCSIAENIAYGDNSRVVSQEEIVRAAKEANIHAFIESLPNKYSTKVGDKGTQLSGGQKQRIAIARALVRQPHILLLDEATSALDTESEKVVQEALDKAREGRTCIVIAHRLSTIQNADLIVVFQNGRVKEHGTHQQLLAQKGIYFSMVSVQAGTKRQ
Mitogen-activated protein kinase 7 (Homo sapiens), sequence (Q13164 whole entry, looked up, the tested form may be a part): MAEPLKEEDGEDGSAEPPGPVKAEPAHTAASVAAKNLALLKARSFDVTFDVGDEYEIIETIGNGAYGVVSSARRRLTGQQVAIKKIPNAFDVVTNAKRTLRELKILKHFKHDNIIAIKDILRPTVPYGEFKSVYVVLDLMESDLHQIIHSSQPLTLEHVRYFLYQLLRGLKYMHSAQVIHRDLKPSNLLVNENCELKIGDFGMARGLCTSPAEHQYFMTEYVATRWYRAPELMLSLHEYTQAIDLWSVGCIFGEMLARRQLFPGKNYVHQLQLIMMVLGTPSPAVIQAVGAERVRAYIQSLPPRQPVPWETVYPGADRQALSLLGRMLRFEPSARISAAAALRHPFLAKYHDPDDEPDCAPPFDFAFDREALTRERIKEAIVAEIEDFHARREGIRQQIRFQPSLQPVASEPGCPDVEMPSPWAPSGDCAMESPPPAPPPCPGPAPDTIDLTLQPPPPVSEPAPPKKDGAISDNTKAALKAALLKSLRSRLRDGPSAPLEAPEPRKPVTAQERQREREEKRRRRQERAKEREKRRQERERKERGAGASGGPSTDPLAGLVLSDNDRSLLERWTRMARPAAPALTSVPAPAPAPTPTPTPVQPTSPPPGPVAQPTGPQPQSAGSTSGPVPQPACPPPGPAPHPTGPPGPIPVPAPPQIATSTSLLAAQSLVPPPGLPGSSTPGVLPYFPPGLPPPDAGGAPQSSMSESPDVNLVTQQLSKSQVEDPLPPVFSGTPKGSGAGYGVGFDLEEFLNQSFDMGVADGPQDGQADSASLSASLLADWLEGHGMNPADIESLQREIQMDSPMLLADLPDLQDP

`CN1CCc2cccc3c2[C@H]1Cc1ccc(O)c(O)c1-3`: the fluorescence slope change in assay [1] is 65.8% (active). In addition, in assay [2], the survival is 6.58 (inactive). In addition, in [3], the parasite load remaining was 7.04% (inactive) and 82% (inactive) and 31.2% (inactive). Further, the viability (in general, a read-out of living cells in per cent, often relative to untreated cells) in [3] was 42.7% and 84.6% and 138%. The remaining activity (as a rule, the signal under treatment as a percentage of the control signal) in [4] was 113% (inactive). Besides, the fold change in [5] (setting [15]) was 0.946 (inactive) and 0.949 (inactive) and 0.917 (inactive); in assay [5] (setting [16]), 0.839 and 1.17 and 0.734. For the same compound, the cell count in assay [5] (setting [17]) was 7920 and 7790 and 8530; in [5] (setting [18]), 8370 and 8210 and 9300. The z-score in [6] (setting [19]) was 0.207 (inactive) and -0.194 (inactive); in assay [6] (setting [20]), 0.641 and 0.16; in assay [9], -1.04 (inactive) and -2.25 (inactive). The remaining NAD in [7] is 53 nM (active). The luciferase signal in assay [8] was 48 AU (inactive).
On to `CCCN(CC1CC1)c1nc(C)nc(Nc2c(Cl)cc(Cl)cc2Cl)c1Cl`, for which the period change in assay [10] was 0.125 h (inactive). In assay [11], the inhibition (in general, the change of the read-out against control, counted positive when it falls) was -2% (inactive). Also, in assay [12], the fluorescence ratio (interference) is 1 (inactive). Also, the remaining activity in assay [4] is 116% (inactive). In addition, the fold change is 1.08 (inactive) and 0.941 (inactive) in assay [5] (setting [15]); 0.691 and 0.818 in assay [5] (setting [16]). Besides, the cell count is 9180 and 7650 in assay [5] (setting [17]); 8510 and 8120 in [5] (setting [18]). The call in assay [13] was inactive. The z-score in [9] was -1.02 (inactive) and -0.83 (inactive).
In the case of `CCc1ccc2c(-c3cccc(Cl)c3)nc(=O)n(CC)c2n1`, in assay [11], the inhibition was -2% (inactive). Also, the fluorescence ratio (interference) in assay [12] was 1 (inactive). In addition, the remaining activity in assay [4] was 124% (inactive). Besides, the fold change in assay [5] (setting [15]) was 1.11 (inactive) and 0.913 (inactive); in assay [5] (setting [16]) it was 1.55 and 0.664. In addition, the cell count in [5] (setting [17]) was 9380 and 8340; in assay [5] (setting [18]), 8460 and 9140. In addition, in assay [13], the compound was classed as inactive. Besides, the z-score in assay [9] was 1.02 (inactive) and -0.175 (inactive).
In the case of `CC(C)[C@@H]1CC[C@@H](C)C[C@@H]1P(=O)(c1ccccc1)c1ccccc1`, the inhibition in assay [11] is 2% (inactive). Further, the fluorescence ratio (interference) in [12] is 1 (inactive). Further, the remaining activity in assay [4] was 100% (inactive). In addition, the fold change in [5] (setting [15]) is 0.961 (inactive) and 0.925 (inactive); in assay [5] (setting [16]) it was 0.895 and 1.06. In addition, the cell count in assay [5] (setting [17]) is 8530 and 7980; in assay [5] (setting [18]), 8880 and 8620. In assay [13], the call was inactive. Moreover, in assay [9], the z-score was 0.1 (inactive) and -0.24 (inactive).
`N=C(N)SCCc1cnc[nH]1`: the period change in assay [10] was 0.045 h (inactive). Besides, the inhibition in assay [11] is -3% (inactive). The fluorescence ratio (interference) in [12] is 1 (inactive). Also, the remaining activity in assay [4] was 120% (inactive). Further, the fold change in [5] (setting [15]) is 0.923 (inactive) and 0.986 (inactive); in assay [5] (setting [16]), 1.08 and 0.938. In addition, the cell count in assay [5] (setting [17]) was 8720 and 7870; in assay [5] (setting [18]) it was 9460 and 7980. The outcome in [13] was inactive. Also, the z-score in [9] was 0.08 (inactive) and 0.435 (inactive).
`Oc1cc2c(c(Cl)c1O)CCNCC2c1ccccc1` (configuration not stated): the period change in assay [10] is 0.11 h (inactive). Also, the fluorescence ratio (interference) in [12] is 0.6 (active). Also, the remaining activity in assay [4] is 120% (inactive). Further, the fold change in assay [5] (setting [15]) is 1.3 (inactive) and 0.885 (inactive); in assay [5] (setting [16]) it was 0.646 and 0.88. For the same compound, the cell count in assay [5] (setting [17]) was 5030 and 5850; in [5] (setting [18]), 3880 and 6610. In addition, the compound was called inactive in assay [13]. Also, the z-score in assay [9] is 0.1 (inactive) and -0.405 (inactive).
`O=C(NCCNCC(O)COc1ccc(O)cc1)N1CCOCC1` (configuration not stated): in assay [10], the period change was -0.145 h (inactive). Moreover, the survival in assay [2] was 3.92 (inactive). Also, in assay [3], the parasite load remaining was 67.2% (inactive) and 53.1% (inactive). The viability in assay [3] was 92.7% and 101%. The remaining activity in assay [4] was 86.3% (inactive). Moreover, the fold change in assay [5] (setting [15]) was 0.933 (inactive) and 0.982 (inactive) and 0.986 (inactive); in assay [5] (setting [16]) it was 1.12 and 0.678 and 0.984. The cell count was 9570 and 9500 and 10300 in assay [5] (setting [17]); 10300 and 9670 and 10400 in assay [5] (setting [18]). Also, the z-score in [6] (setting [19]) was 0.558 (inactive) and 0.821 (inactive); in assay [6] (setting [20]), -0.323 and 0.721; in assay [9], 1.45 (inactive) and 0.315 (inactive).
`COc1ccc(CCCOC(Cn2ccnc2)c2ccc(OC)cc2)cc1` (configuration not stated): the remaining activity in [4] was 113% (inactive). In addition, the fold change in assay [5] (setting [15]) is 1.01 (inactive) and 1.05 (inactive); in assay [5] (setting [16]) it was 1.53 and 0.475 and 0.778. Also, the cell count was 1590 and 4390 and 2690 in [5] (setting [17]); 1570 and 4170 and 2650 in [5] (setting [18]). Also, in assay [9], the z-score was -0.775 (inactive).
For `Cc1ccc2c(c1)C(=O)C1(O)CCN(c3ccccc3)C1=N2` (configuration not stated), in assay [4], the remaining activity was 119% (inactive). Moreover, the fold change was 0.944 (inactive) and 1.14 (inactive) and 0.93 (inactive) in [5] (setting [15]); 1.39 and 0.747 and 0.79 in assay [5] (setting [16]). In addition, the cell count in assay [5] (setting [17]) was 2140 and 6710 and 5140; in [5] (setting [18]) it was 2270 and 5900 and 5530. Besides, in [9], the z-score was 0.035 (inactive).
In the case of `CC1(C)CCC(C)(C)c2cc(C(=O)Nc3ccc(C(=O)O)cc3)ccc21`, in [2], the survival was 83.8 (inactive). Besides, the cell count in assay [5] (setting [17]) was 5520 and 7570; in assay [5] (setting [18]), 5900 and 8080. For the same compound, in assay [9], the z-score was 1.25 (inactive).
Turning to `Nc1ccc(-c2nc3ccc(-c4nc5ccc(N)cc5[nH]4)cc3[nH]2)cc1`, the inhibition in [11] is -5% (inactive). In addition, the fluorescence ratio (interference) in assay [12] is 0.6 (active). Further, the remaining activity in assay [4] was 107% (inactive). Besides, the fold change was 1.02 (inactive) and 0.968 (inactive) in [5] (setting [15]); 0.586 and 0.928 in assay [5] (setting [16]). For the same compound, the cell count is 11200 and 10100 in [5] (setting [17]); 10900 and 10500 in assay [5] (setting [18]). Further, in [13], the compound was called inactive. In addition, in assay [9], the z-score is 4.82 (active) and 5.54 (active).
Consider `O=C(Nc1ccccc1)c1cc([N+](=O)[O-])ccc1Cl`, for which, in [10], the period change is -0.23 h (inactive). For the same compound, the inhibition in [11] was -5% (inactive). The fluorescence ratio (interference) in assay [12] is 1 (inactive). For the same compound, the remaining activity in assay [4] was 120% (inactive). Further, the fold fluorescence in assay [14] was 3.58 [at 180.7 µM] (inactive). Further, the result in [13] was inactive. In addition, the z-score in assay [6] (setting [19]) is -0.372 (inactive); in assay [6] (setting [20]) it was 0.0531; in assay [9], -0.715 (inactive) and -0.72 (inactive).
